# Experimental data reported in PubChem BioAssay AID1745850 (National Center for Advancing Translational Sciences (NCATS), 2022).
# The campaign covered roughly 2,100 compounds. About 260 (12%) were called active. Inconclusive results (about 58%) are left out. The call rests on the fitted dose curve; in most records, active means well fitted cell-killing curve with a large enough effect; inconclusive means small, poorly fitted or top-dose-only effect, or effect the other way; inactive means flat fitted curve, though single readings scatter. The list shows a part of the results. Entries that show only a call come without a potency.
# Experiment: Viability Counterscreen for Confirmatory qHTS for Inhibitors of ATXN expression; further: nearly all actives have a fitted effect of over 50% in size
# Conditions: HEK-293 ATXN2-luc cells viability, CellTiter-Fluor, 24 h
# How it was run: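 Cells with an ATXN2-luciferase reporter were dosed in a dilution series for 24 h at 37 degrees C. Viability was read first with Gly-Phe-AFC at 25 uM final (fluorescence, ex 405/em 540), then SteadyGlo luminescence. Medium-only wells defined 100% inhibition.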
# Potency means the concentration at half of the fitted maximal effect.
row,SMILES,Potency
1,CCN(CC)CCC(=O)Nc1cccc2c1C(=O)c1ccccc1C2=O,3.16 µM (active)
2,Cc1cc(/C=N/n2cnnc2)c(C)n1-c1ccc(OCc2ccc(Cl)cc2Cl)cc1,28.2 µM (active)
3,CCc1cc[n+](C2=C([O-])c3ccccc3C(=O)/C2=N\S(=O)(=O)c2cccs2)cc1,17.8 µM (active)
4,COC(=O)COc1ccc(-c2nccc(-c3ccccn3)n2)cc1,inactive
5,COc1ccc(/C(N)=N/OC(=O)N2CCOCC2)cc1,inactive
6,O=C(N/N=C(\Cc1ncc[nH]1)c1ccccc1)c1cccnc1,inactive
7,COC(=O)N/N=C/c1cn(CC(C)COc2ccccc2)c2ccccc12 (configuration not stated),inactive
8,O=C(C1CCC(CNS(=O)(=O)c2cccc3nsnc23)CC1)N1CC=C(c2ccccc2)CC1 (configuration not stated),inactive
9,COC(=O)c1ccccc1S(=O)(=O)NNC(=O)Nc1ccccc1,inactive
10,N=c1ccn(CC(=O)c2ccc(-c3ccccc3)cc2)cc1,inactive
11,CC(C)=C1SC(N2CCN(c3ccc(C)c(Cl)c3)CC2)=NC1=O,inactive
12,C=CCc1cccc(/C=N/NC(=O)CNc2ccccc2)c1O,inactive
13,O=C(Nc1cccc(C(F)(F)F)c1)Oc1ccc(Cl)c2cccnc12,inactive
14,CCn1c2ccccc2c2cc(NC(=O)COC(=O)Cc3cn4ccsc4n3)ccc21,inactive
15,COc1ccc(Cc2nnc(N/N=C/c3ccccc3O)[nH]c2=O)cc1OC,4.47 µM (active)
16,CCOC(=O)N1CCN(Cc2cc(Cl)c3cccnc3c2O)CC1,inactive

row,SMILES,Potency
1,CC(=O)Oc1ccc(C23c4ccccc4C2(OC(C)=O)c2cc(OC(C)=O)ccc23)cc1 (configuration not stated),28.2 µM (active)
2,Cc1ccc(-c2nc3ccc(Cl)cn3c2CC(C)(C)C)cc1,inactive
3,CC(C)CC(=O)NC(=S)NNC(=O)c1ccc(NC(=O)C2CCCCC2)cc1,inactive
4,O=C(NC(c1ccc(Cl)cc1)c1cc(Cl)c2cccnc2c1O)c1cccnc1 (configuration not stated),12.6 µM (active)
5,CC(=O)c1ccc(C(=O)Nc2nnc(-c3ccc(Cl)cc3)o2)cc1,inactive
6,Cc1cc(C)c(S(=O)(=O)/N=C2\C=C(Nc3ccc(C(=O)O)cc3)C(=O)c3ccccc32)c(C)c1,3.16 µM (active)
7,CCc1ccc(-n2cc(-c3ccc(F)cc3)[n+]3c2SCCC3)cc1,inactive
8,Cc1nc2ccc(NC(=O)c3cccc(S(=O)(=O)N(C)c4ccccc4)c3)cc2s1,3.16 µM (active)
9,COc1cc2cc(C(=O)NC(C)c3cccc4ccccc34)c(N)nc2cc1OC (configuration not stated),inactive
10,CC1(C(=O)NCc2ccco2)CCN1C(=O)C1(c2ccccc2)CC1 (configuration not stated),inactive
11,Cc1ccc(-c2nc3cc(Br)cnc3nc2-c2ccc(C)cc2)cc1,inactive
12,COc1ccc2c(c1)[nH]c1c(=O)n(/N=C/C3C(C)C=C(C)CC3C)c(=O)[nH]c12 (configuration not stated),20 µM (active)
13,O=C(Nc1cccc(Cl)c1)c1ccc2c(c1)SC1=NS(=O)(=O)CCN12,inactive
14,COC(=O)Cc1[nH]n(-c2nc3ccccc3s2)c(=O)c1C(C)=Nc1ccc(C)cc1,inactive
15,COc1ccc(CC(N)c2csc(NC(=O)c3ccccc3OC)n2)cc1 (configuration not stated),inactive
16,OC(c1cc(-c2cccc(Cl)c2)nc2ccccc12)C1CCCCN1 (configuration not stated),28.2 µM (active)
